# According to ChEMBL document CHEMBL3433997, “St. Jude Leishmania screening dataset” (2016):
# Molecular target: Hexose transporter 1 (Plasmodium falciparum) (UniProt O97467)
# Assay: ST_JUDE_LEISH: Cytotoxicity at 2uM final concentration against transgenic Leishmania Mexicana promastigotes LmPfHT that are glucose transport deficient and complemented with the Plasmodium falciparum hexose transporter. Activity is measured by DNA content using SYBR green in vitro
# Assay type: functional
row,SMILES,inhibition [%]
1,CC(C)(C)C(=O)Nc1c(-c2cc(=O)oc3cc4c(cc23)CCC4)oc2ccccc12,4.1
2,O=S(=O)(Nc1cccc(CCN2CCC(N3CCCCC3)CC2)c1)c1ccc(Cl)cc1,1.72
3,Clc1cccc(Cl)c1CCNCC1CCN(CC2CCCCC2)CC1,5.47
4,COc1ccc(C=Cc2ccc(-c3c(C)[nH]c(C)c(Cl)c3=O)cc2)cc1OC,-2.94
5,COc1ccccc1-c1cc(C(=O)N2CCN(S(=O)(=O)c3ccc(C)cc3)CC2)[nH]n1,3.73
6,CN(C)CC1CCCN1Cc1ccccc1-c1cnn(C)c(=O)c1Oc1cccc(C#N)c1 (stereo not given),1.03
7,Nc1nc(N)c2c3c(ccc2n1)CCC3,1.48
8,Cc1c(Cc2ccc(F)cc2)c(Cl)nc2nc(N)nc(N)c12,0.4
9,CCCCC(=O)Nc1nc2ccc([N+](=O)[O-])cc2s1,2.81
10,CN(C)CCNCc1ccc(-c2ccc(-c3nc4ccccc4[nH]3)s2)cc1,14.5

# Molecular target: Glucose transporter (Leishmania mexicana) (UniProt O61059)
# Assay: ST_JUDE_LEISH: Cytotoxicity at 2uM final concentration against transgenic Leishmania Mexicana promastigotes LmGT2 that are glucose transport deficient and complemented with the L. Mexicana glucose transporter 2. Activity is measured by DNA content using SYBR green in vitro
# Assay type: functional
row,SMILES,inhibition [%]
1,O=C(Nc1cc(Cl)cc(Cl)c1)Nc1ccnc2ccccc12,-2.71
2,CN(C)CCOc1ccc2c(=O)cc(CCc3cccc(F)c3F)n(CC(=O)N(C)Cc3ccc(-c4ccc(C(F)(F)F)cc4)cc3)c2c1,0.06
3,Cc1csc(-c2nonc2NC(=O)COc2ccccc2C(C)C)n1,2.3
4,CCOC(=O)c1c[nH]c2c(sc3cc(OC)ccc32)c1=O,-0.47
5,COc1cc(-c2nc(-c3ccccc3)c(-c3ccccc3)[nH]2)ccc1OCCN(C)C,0.91
6,Cc1ccccc1C1CCN(C2CCC(NC(=O)/C=C/c3cccc(F)c3F)CC2)CC1 (stereo not given),6.25
7,OCC1CCN(Cc2ccc(-c3ccc(-c4nc5ccccc5[nH]4)cc3)cc2)CC1,5.45
8,CNS(=O)(=O)c1ccc2c(c1)nc(C1CCN(CC3CCC(NC(=O)/C=C/c4ccc(Cl)c(Cl)c4)CC3)CC1)n2C (stereo not given),3.47
9,Cc1cc(N)c2cc(NC(=O)/C=C/c3ccccc3Cl)ccc2n1,-0.21
10,Nc1cc(-c2cccc(Cl)c2)nn1-c1ccnc2cc(Cl)ccc12,-4.37
11,CCCCCCCN(Cc1ccc(OC(C)(C)C(=O)OCC)cc1)C(=O)Nc1ccccc1OCC,-2.13
12,OC(c1ccccc1)C1CN(CCc2ccccc2)CCC1(O)c1ccccc1 (stereo not given),-1.32
13,COc1ccc2nc(-c3ccccc3)cc(NCCN(C)C)c2c1,4.86
14,CC(C)C[C@@H](/C=N/N1CCNC1=O)NC(=O)[C@H](CC(C)C)NC(=O)c1ccc(OCCN2CCOCC2)cc1,0.69
15,O=C(NC1CCCCC1)N(CCCn1ccnc1)Cc1csc(-c2ccc(CNCc3ccccc3)cc2)n1,1.34
16,Cc1cc(CNCCCCCCCNCc2ccc(-c3ccccc3)cc2)ccc1O,1.05
17,CN1CCCN(Cc2cccc(-c3ccc(NC(=O)c4cccc(C#N)c4)cc3)c2)CC1,9.31
18,CC(NC(=O)c1ccc(O)c(-c2ccc(Cl)c(Cl)c2)c1)C(=O)NCCN1CCOCC1 (stereo not given),3.62
19,Cc1nc2c(s1)c(=O)cc(CCc1cccc(F)c1F)n2CC(=O)N(Cc1ccc(-c2ccc(C(F)(F)F)cc2)cc1)C1CCN(C(C)C)CC1,1.78
20,CCc1c[nH]c2c(N(c3ccccc3)S(C)(=O)=O)cc(C(=O)N[C@@H](Cc3ccccc3)[C@H](O)CNCc3cccc(C(F)(F)F)c3)cc12,-2.38

row,SMILES,inhibition [%]
1,O=C(Nc1cccc(-c2cccc(-c3nc4cc(C(F)(F)F)ccc4[nH]3)c2)c1)c1csnn1,9.43
2,N#Cc1ccc2c(c1)CCN(CCC1CCC(NC(=O)Nc3cnc4ccccc4c3)CC1)C2 (stereo not given),2.03
3,CCS(=O)(=O)N1CCN(c2nc(-c3ccccc3)nc(COC)c2Cc2ccccc2F)CC1,4.99
4,Cc1ccc(CON2C(N)=NC(N)=NC23CCCCC3)c2ccccc12,4.18
5,Cc1cc(N[C@@H](CC(C)C)C(=O)NCCOc2ccccc2)nc(NCC2CCCCC2)n1,6.41
6,Cn1cc(C2CCN(CCCCNC(=O)c3sc(-c4ccc(C(F)(F)F)cc4)nc3CO)CC2)c2ccccc21,-0.2
7,COc1ccc(CN2CCCC(OC(c3ccc(F)cc3)c3ccc(F)cc3)C2)c(O)c1 (stereo not given),9.65
8,O=C(NCCN1CCC(c2ncc(-c3ccccc3)o2)CC1)c1ccc(NC(=O)c2ccc(Cl)cc2)cc1,1.19
9,CN(CCN)Cc1cccc(-c2ccc(-c3nc4cc(C(F)(F)F)ccc4[nH]3)s2)c1,8.17
10,COc1ccc2nccc([C@@H](O)CN3CCC(NCc4cc5ccccc5nn4)CC3)c2c1,7.16
11,CC(C)(C)C(=O)Nc1c(-c2cc(=O)oc3cc4c(cc23)CCC4)oc2ccccc12,5.42
12,O=S(=O)(Nc1cccc(CCN2CCC(N3CCCCC3)CC2)c1)c1ccc(Cl)cc1,0.8
13,Clc1cccc(Cl)c1CCNCC1CCN(CC2CCCCC2)CC1,6.54
14,COc1ccc(C=Cc2ccc(-c3c(C)[nH]c(C)c(Cl)c3=O)cc2)cc1OC,0.92
15,COc1ccccc1-c1cc(C(=O)N2CCN(S(=O)(=O)c3ccc(C)cc3)CC2)[nH]n1,-0.58
16,CN(C)CC1CCCN1Cc1ccccc1-c1cnn(C)c(=O)c1Oc1cccc(C#N)c1 (stereo not given),3.52
17,Nc1nc(N)c2c3c(ccc2n1)CCC3,1.24
18,Cc1c(Cc2ccc(F)cc2)c(Cl)nc2nc(N)nc(N)c12,-0.27
19,CCCCC(=O)Nc1nc2ccc([N+](=O)[O-])cc2s1,-0.58
20,CN(C)CCNCc1ccc(-c2ccc(-c3nc4ccccc4[nH]3)s2)cc1,12.8
